Hits are enriched below; roughly 9.5% of the tested compounds scored in any of these assays.
SARS PLP yeast: qHTS of Yeast-based Assay for SARS-CoV PLP; AID 485353, 2010; S. cerevisiae expressing SARS-CoV PLpro, growth rescue; 330,000 compounds, 0.19% hits; Potency, µM (doses to about 32.9 µM), for inactives: at the highest dose activity, positive = growth rescue, most hits filed as activators; calls by dose curve; further: 0% is about no effect; nearly all actives have a fitted effect of over 55% in size
NS1 function inh: qHTS Assay for Inhibitors of Influenza NS1 Protein Function; Potency, µM (series often up to 46.1 µM), inactives show at the highest dose activity, positive = more growth; 270,000 compounds, 0.4% hits; AID 2326, 2010; calls by dose curve; further: actives are rising curves; nearly all actives have a fitted effect of over 50% in size
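S. cerevisiae expressing influenza A NS1, grown in glucose, washed, then diluted 1:100 into pH 6.0 -URA galactose medium with 23 nl compound. Growth recovery read as OD600; NS1-free strain serves as control.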
RE007 growth inh: qHTS Assay for Inhibitors of the HIV-1 protein Vpr | S. pombe RE007 Vpr strain, BacTiter-Glo ATP luminescence, 24 h | Potency, µM (series often up to 92.2 µM), without a hit: top-dose activity change, negative = less growth, most hits filed as inhibitors | 360,000 compounds, 0.21% hits | AID 651644, 2012; active means well fitted falling curve with a large enough effect; inconclusive means small, poorly fitted or top-dose-only effect; inactive means no such curve, though single readings can be large or run the other way; further: on the % scale 0 is the no-effect control and ±100 the full control effect; nearly all actives have a fitted effect of over 50% in size
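Fission yeast strain RE007, carrying one chromosomally integrated HIV-1 vpr copy, was seeded at OD 0.01 in PMG+AL medium with 23 nL pinned compound. After 24 h at 30 °C and 99% humidity, viability was read by BacTiter-Glo luminescence.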
Pf growth 96h: Primary qHTS for delayed death inhibitors of the malarial parasite plastid, 96 hour incubation; P. falciparum luciferase reporter growth, 96 h; Potency, µM (series often up to 28.7 µM), without a hit: at the top dose activity change, negative = inhibition, usual class: inhibitors; 320,000 compounds, 6.9% hits; AID 504834, 2011; further: on the % scale 0 is the no-effect control and ±100 the full control effect
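P. falciparum expressing integrated firefly luciferase, in erythrocytes at 2% hematocrit, 0.05% parasitemia, incubated with compounds 96 h at 37 C, 5% CO2. Growth inhibition read as loss of luminescence; two-generation exposure targets delayed-death apicoplast inhibitors.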
Pf growth 48h: Primary qHTS for delayed death inhibitors of the malarial parasite plastid, 48 hour incubation; P. falciparum luciferase growth in erythrocytes, 48 h; Potency, µM (top dose mostly 28.7 µM), without a hit: at the highest dose activity change, negative = inhibition, actives largely listed as inhibitors; 310,000 compounds, 5.9% hits; further: on the % scale 0 is the no-effect control and ±100 the full control effect
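Erythrocytes infected with P. falciparum carrying an integrated firefly luciferase reporter (2% hematocrit, 0.1% parasitemia final) were exposed to compounds in RPMI 1640 with 0.5% Albumax at 37 C, 5% CO2. Growth inhibition was scored as reduced luminescence.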
* = called active by the depositor; u = inconclusive; x = not tested or not shown; [ ] = remark or other dose. Unless noted, the call rests on the fitted dose curve; in most records, active means well fitted inhibition curve with a large enough effect; inconclusive means small, poorly fitted or top-dose-only effect, or another doubt; inactive means no such curve, though single readings can be large or run the other way. Potency means the concentration at half of the fitted maximal effect.

SMILES | SARS PLP yeast | NS1 function inh | RE007 growth inh | Pf growth 96h | Pf growth 48h
Cc1ccc(N(C)S(=O)(=O)c2cccc(C(=O)Nc3ccc(C)cn3)c2)cc1 | -2% | x | 0% | 5.2µM* | 2.1µM*
Cc1ccc2c(c1)-c1c(cnn1CC(=O)O)CO2 | 1% | 7% | -6% | u | 9%
CCCC(C)CO (configuration not stated) | -1% | x | -5% | 0% | 34%
CC(=O)Nc1cccc(Cn2cccn2)c1 | 1% | 5% | x | 13µM* | 6%
COc1ccc(Br)c(Cn2c(C)c(C(=O)NCc3cccc([N+](=O)[O-])c3)sc2=O)c1 | x | x | 5%[18.4 µM] | x | x
CCOC(=O)c1nc2ccccc2c(=O)n1-c1ccc(C)cc1C | -1% | -1% | 4% | u | u
COc1ccc(N2Cc3cccc(C(=O)NC(C)CCc4ccco4)c3C2=O)cc1 (configuration not stated) | -11% | 7% | 16% | 12µM* | x
FC(F)(F)c1cnc(C(c2ccccc2)c2ncn[nH]2)c(Cl)c1 (configuration not stated) | 0% | -3% | -5% | 35% | -4%
Cc1[nH]c2ccccc2c1C(c1ccccn1)c1c(C)[nH]c2ccccc12 | -4% | -9% | 5% | x | 9.3µM*
N#Cc1cn(-c2cccc(C(F)(F)F)c2)c(=O)[nH]c1=O | -2% | -6% | 26% | -11% | -23%
Cc1ccc(Nc2nc3ccccc3c(=O)[nH]2)cc1C | 2% | x | 13% | 0% | u
O=C1Nc2ccc(NS(=O)(=O)c3cccs3)c3cccc1c23 | 5% | -11% | 8% | 10µM* | 7%
COc1ccccc1Cn1c(SCC#N)nc2cc(C(=O)N3CCC4(CC3)OCCO4)ccc2c1=O | 4% | x | 4% | 9.3µM* | u
CCOC(=O)c1c(NC(=O)CSc2nnc(C)s2)sc2c1CCC(C)C2 (configuration not stated) | -2% | -8% | -2% | 16% | 12µM*
COCC(=O)N/N=C\c1ccc(OC/C=C/c2ccccc2)c(OC)c1 | -2% | -41% | 12% | -3% | 4.7µM*
C=CCn1c(=O)c2ccccc2n2c(SCC(=O)Nc3sc(C(=O)N(CC)CC)c(C)c3C(=O)OCC)nnc12 | 7% | 1% | 11% | 0% | 12µM*
CCc1c(C)nc2c(C#N)c(C)[nH]n2c1=O | -21% | 5% | -2% | 5.2µM* | 28%
CCC(Cc1c(I)cc(I)c(O)c1I)C(=O)O (configuration not stated) | x | x | x | 4% | -16%
COc1ccc(C2C(C#N)=C(N)Oc3c2ccc2cccnc32)cc1OC (configuration not stated) | 9% | 10% | 14% | u | u
CCC(Cc1ccccc1)NC(=O)/C=C/c1ccco1 (configuration not stated) | -5% | 8% | 2% | -3% | -12%
N=C(N)S[C@H]1c2ccccc2-c2cc([N+](=O)[O-])ccc21 | x | 18% | x | x | x
C[C@@H](NC(=O)c1[nH]cnc1C(=O)Nc1ccon1)c1ccccc1 | -3% | x | 0% | u | u
COc1ccccc1NS(=O)(=O)c1ccc(Cl)c(NC(=O)c2sc3cc(Cl)ccc3c2Cl)c1 | 0% | 2% | 6% | -7% | -29%
Oc1ccc(Br)cc1/C=N/N1CCN(Cc2ccccc2)CC1 | -3% | -34% | u | 39% | 19%
COCCn1nnnc1C(c1cccs1)N1CCN(c2cccc(C(F)(F)F)c2)CC1 (configuration not stated) | -5% | -9% | 9% | x | u
SMILES | SARS PLP yeast | NS1 function inh | RE007 growth inh | Pf growth 96h | Pf growth 48h
CC(=O)NS(=O)(=O)c1ccc(NC(=O)[C@@H]2CCCN2S(=O)(=O)c2ccc(Cl)cc2)cc1 | 1% | x | -12% | x | x
O=C(O)CCC1(CCC(=O)O)c2ccccc2-c2ccccc21 | 1% | 28% | -12% | 6.6µM* | -6%
O=S(=O)(c1ccc(SCc2ccc(Cl)cc2)nc1)N1CCCC1 | 5% | x | -25% | u | 12µM*
Cc1cc(C(=O)CN2C(=O)C(=O)N(Cc3ccccc3)C2=O)c(C)n1Cc1ccccc1 | -4% | x | 9% | x | x
CCCCCCN(C(=O)CCCCCN1C(=O)NC(c2ccc(-c3ccccc3)cc2)C(C(=O)OCc2ccccc2)=C1C)C(C(=O)NCCCC)c1ccc(O)c(C(=O)OC)c1 (configuration not stated) | 1% | u | x | 2.1µM* | 2.1µM*
Cc1ccccc1OCC(=O)N/N=C1\CC(=O)CC(C)(C)C1 | 0% | 6% | 2% | -26% | -13%

Assay outcomes from PubChem.
